Results on 5 compounds are retold here after PubChem BioAssay.

Active and inactive are the calls of the source.

One assay addresses Albumin (Bos taurus) (UniProt P02769). Kind of assay: bovine serum albumin binders on microarray, profiling panel, artefact control for SMM control protein annotation, biochemical, small-molecule microarray, Alexa647 label, 635/667 nm fluorescence (AID 1118).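 Further: score merges 667 nm emission intensity and signal-to-noise per printed compound spot.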 Particulars: BSA-A647 binding, fluorescence 635 nm, higher = more signal.
The nature of assay [1]: small-molecule microarray binders of probe aXIP, primary screen, biochemical, NeuroSMM set, 635/667 nm fluorescence (AID 1119).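 Further: probe is the protein aXip251-270 applied at 1 µg/mL to compound-printed slides; binding of probe to printed compounds measured as 667 nm fluorescence plus signal to noise.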 Particulars: higher = more signal, called active from +8 up or from −8 down.
Assay [2] in a line: small-molecule binders of probe aNOTCH3, primary screen, biochemical, small-molecule microarray, 635/667 nm fluorescence (AID 1120).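 Further: probe is a biotin-tagged antibody raised against NOTCH3 rather than NOTCH3 protein; score merges spot fluorescence near 667 nm with spot signal to noise.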 The conditions noted are these: higher = more signal.
A short description of assay [3]: small-molecule binders of probe aNOTCH2, primary screen, biochemical, small-molecule microarray, 635/667 nm fluorescence (AID 1121).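 Further: score merges feature fluorescence read at 667 nm with its signal to noise.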 The conditions noted are these: higher = more signal.
Assay [4] addresses Carbonic anhydrase 2 (Homo sapiens) (UniProt P00918). Nature of the assay: CAII small-molecule binders, profiling panel, biochemical, small-molecule microarray, Alexa647-labelled CAII (AID 1122). Particulars: CAII-A647 binding fluorescence, higher = more signal.
The nature of assay [5]: COS7 lysate on small-molecule microarray, probe aHis, 635 nm (AID 1123).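 Further: z-score combines 667nm fluorescence intensity with signal-to-noise per printed compound spot.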 Particulars: COS7 cell lysate, fluorescence, higher = more signal.
A short description of assay [6]: compound binding in COS7 lysate, probe aLAP1, primary screen, cell lysate, small-molecule microarray (AID 1124).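 Further: lysate comes from COS7 cells expressing LAP1 and is applied at 0.3 µg/mL; score merges spot fluorescence near 667 nm with signal-to-noise over triplicate slides.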 Particulars: probe aLAP1, fluorescence, higher = more signal.
The test system of another assay is Sam68 (KHDRBS1). Kind of assay: Sam68 small-molecule binders, primary screen, biochemical, small-molecule microarray, 635 nm fluorescence (AID 1125).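 Further: score merges 667 nm channel intensity with signal to noise over triplicate slides.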 Particulars: small-molecule microarray binding, higher = more signal.
The test system of assay [7] is Chordin-like protein 2 (CHRDL2). Kind of assay: CHRDL2 small-molecule binders, primary screen, biochemical, small-molecule microarray, 635 nm fluorescence (AID 1126).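 Further: printed compound slides probed with Chrdl2 protein at 4 µg/mL for 1 h at 4 C; score merges 667 nm emission intensity with signal to noise over three replicate slides.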 The conditions noted are these: small-molecule microarray binding, fluorescence 635 nm; higher = more signal.
In assay [8] the target is Concanavalin-A (Canavalia ensiformis) (UniProt P02866). Kind of assay: ConA small-molecule binders, primary screen, artefact control for SMM control protein annotation, biochemical, small-molecule microarray, Alexa647 label, 635 nm (AID 1127).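 Further: z combines 667 nm emission intensity with signal-to-noise across three replicate slides.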 Particulars: ConA-A647 binding fluorescence, higher = more signal.
Assay [9] is described as follows: anti-His antibody binders, primary screen, artefact control for SMM control protein annotation, biochemical, small-molecule microarray, 635 nm fluorescence (AID 1128).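 Further: score merges feature fluorescence with signal-to-noise for each printed compound spot.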 Particulars: anti-His Alexa647 antibody binding, higher = more signal.
Assay [10] deals with Human papillomavirus type 1a E7 protein (residues 1-88). Nature of the assay: HPV1a E7 small-molecule binders, primary screen, biochemical, small-molecule microarray, residues 1-88, 635 nm (AID 1129). The conditions noted are these: small-molecule microarray binding, fluorescence 635 nm; higher = more signal.
Assay [11] concerns the target Focal adhesion kinase 1 (Homo sapiens) (UniProt Q05397). Kind of assay: small-molecule microarray binders of FAK, primary screen, biochemical, 635/667 nm fluorescence, BSA, DTT (AID 1130).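 Further: composite of spot emission at 667 nm and signal to noise over triplicate slides.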 Particulars: PTK2 binding, 635 nm fluorescence, higher = more signal.
Assay [12] has as its system Fibrinogen (Alexa647-labelled). Kind of assay: fibrinogen binders on compound microarrays, profiling panel, artefact control for SMM control-protein annotation, biochemical, small-molecule microarray, 635/667 nm fluorescence (AID 1131).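 Further: z-score merges 667 nm fluorescence with per-spot signal-to-noise over triplicate slides.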 Particulars: fibrinogen-A647 binding fluorescence, higher = more signal.
Assay [13] addresses Follistatin (Homo sapiens) (UniProt P19883). Nature of the assay: follistatin binders on small-molecule microarrays, primary screen, biochemical, small-molecule microarray, 635/667 nm fluorescence (AID 1132). Particulars: FST binding, 635 nm fluorescence, higher = more signal.
Assay [14] has as its target Fibroblast growth factor 2 (Homo sapiens) (UniProt P09038). Kind of assay: FGF2 binders on small-molecule microarrays, primary screen, biochemical, small-molecule microarray, 635/667 nm fluorescence (AID 1133). The conditions noted are these: small-molecule microarray binding, FGF2, fluorescence 635/667; higher = more signal.
Assay [15] in a line: mitochondrial membrane potential change in A549 cells, profiling panel, cell-based, JC-1 fluorescence, basal, 24 h, 100 nL (AID 1138).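 Further: A549 lung adenocarcinoma cells under basal conditions with no added stimulus; test concentration not given here.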 Particulars: higher = more signal.
Another assay concerns Lefty1. Kind of assay: Lefty1 binders on small-molecule microarrays, primary screen, biochemical, small-molecule microarray, 635/667 nm fluorescence (AID 1139). The conditions noted are these: small-molecule microarray binding, fluorescence 635/667; higher = more signal.
Assay [16] has as its system wheat germ agglutinin (Triticum aestivum), Alexa647-labelled. Nature of the assay: wheat germ agglutinin binders on compound microarrays, profiling panel, artefact control for SMM control-protein annotation, biochemical, small-molecule microarray, 635/667 nm fluorescence (AID 1140).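 Further: score merges 667 nm feature emission with signal to noise over triplicate slides.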 Particulars: WGA-A647 binding, 635 nm fluorescence, higher = more signal.
Assay [17] deals with Luciferin 4-monooxygenase (Photinus pyralis) (UniProt P08659). Kind of assay: firefly luciferase enzyme inhibitors, primary screen, biochemical, luminescence, purified enzyme, 2006 set (AID 1141).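 Further: cell-free assay with purified firefly luciferase at 100 ng per well in PBS; test concentration not given here.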 Particulars: SteadyGlo luminescence, 30 min, higher = more signal, called active from +8 up or from −8 down.
Sequence of Luciferin 4-monooxygenase (Photinus pyralis) (P08659 whole entry, looked up): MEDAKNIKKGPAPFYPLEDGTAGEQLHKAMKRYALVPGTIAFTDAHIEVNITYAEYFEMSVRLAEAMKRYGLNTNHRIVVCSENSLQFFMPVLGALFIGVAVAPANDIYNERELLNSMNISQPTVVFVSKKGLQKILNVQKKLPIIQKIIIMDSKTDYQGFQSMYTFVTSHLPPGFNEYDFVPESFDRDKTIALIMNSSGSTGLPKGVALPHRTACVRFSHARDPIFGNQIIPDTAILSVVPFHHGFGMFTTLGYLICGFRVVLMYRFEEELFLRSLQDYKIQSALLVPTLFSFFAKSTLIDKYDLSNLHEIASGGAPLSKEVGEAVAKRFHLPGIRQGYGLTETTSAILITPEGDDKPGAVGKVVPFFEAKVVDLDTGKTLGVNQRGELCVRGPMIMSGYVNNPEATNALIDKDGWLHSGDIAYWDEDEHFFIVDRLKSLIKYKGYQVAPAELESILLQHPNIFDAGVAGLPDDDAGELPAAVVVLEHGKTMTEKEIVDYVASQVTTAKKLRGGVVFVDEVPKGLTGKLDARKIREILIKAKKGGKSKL

Sequence of Fibroblast growth factor 2 (Homo sapiens) (P09038 whole entry, looked up): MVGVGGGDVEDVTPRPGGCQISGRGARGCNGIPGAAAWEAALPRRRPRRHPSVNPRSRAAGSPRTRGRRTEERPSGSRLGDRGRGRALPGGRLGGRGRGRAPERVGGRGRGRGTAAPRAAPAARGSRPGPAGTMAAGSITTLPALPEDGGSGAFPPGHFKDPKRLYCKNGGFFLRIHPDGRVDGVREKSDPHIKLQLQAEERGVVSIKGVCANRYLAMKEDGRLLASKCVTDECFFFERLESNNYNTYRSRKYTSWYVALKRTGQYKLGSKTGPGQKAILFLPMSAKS
Sequence of Concanavalin-A (Canavalia ensiformis) (P02866 whole entry, looked up): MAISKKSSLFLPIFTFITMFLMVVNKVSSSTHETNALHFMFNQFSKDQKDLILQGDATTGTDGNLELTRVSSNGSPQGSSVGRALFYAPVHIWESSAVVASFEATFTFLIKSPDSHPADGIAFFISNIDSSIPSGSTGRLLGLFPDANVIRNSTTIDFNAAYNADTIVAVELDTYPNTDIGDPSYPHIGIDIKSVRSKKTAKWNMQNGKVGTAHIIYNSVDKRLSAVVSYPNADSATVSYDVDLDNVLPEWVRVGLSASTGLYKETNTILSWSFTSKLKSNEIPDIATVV
Sequence of Follistatin (Homo sapiens) (P19883 whole entry, looked up): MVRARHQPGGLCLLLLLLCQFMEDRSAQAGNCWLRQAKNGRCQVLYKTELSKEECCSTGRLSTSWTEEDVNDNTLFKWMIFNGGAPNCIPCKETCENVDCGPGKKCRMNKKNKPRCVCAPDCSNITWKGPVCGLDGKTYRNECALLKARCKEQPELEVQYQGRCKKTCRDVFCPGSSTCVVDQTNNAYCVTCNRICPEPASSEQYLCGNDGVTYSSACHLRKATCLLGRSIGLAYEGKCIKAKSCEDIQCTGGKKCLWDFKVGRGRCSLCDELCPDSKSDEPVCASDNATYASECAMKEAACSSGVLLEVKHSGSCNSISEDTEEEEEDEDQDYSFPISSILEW
Sequence of Focal adhesion kinase 1 (Homo sapiens) (Q05397 whole entry, looked up): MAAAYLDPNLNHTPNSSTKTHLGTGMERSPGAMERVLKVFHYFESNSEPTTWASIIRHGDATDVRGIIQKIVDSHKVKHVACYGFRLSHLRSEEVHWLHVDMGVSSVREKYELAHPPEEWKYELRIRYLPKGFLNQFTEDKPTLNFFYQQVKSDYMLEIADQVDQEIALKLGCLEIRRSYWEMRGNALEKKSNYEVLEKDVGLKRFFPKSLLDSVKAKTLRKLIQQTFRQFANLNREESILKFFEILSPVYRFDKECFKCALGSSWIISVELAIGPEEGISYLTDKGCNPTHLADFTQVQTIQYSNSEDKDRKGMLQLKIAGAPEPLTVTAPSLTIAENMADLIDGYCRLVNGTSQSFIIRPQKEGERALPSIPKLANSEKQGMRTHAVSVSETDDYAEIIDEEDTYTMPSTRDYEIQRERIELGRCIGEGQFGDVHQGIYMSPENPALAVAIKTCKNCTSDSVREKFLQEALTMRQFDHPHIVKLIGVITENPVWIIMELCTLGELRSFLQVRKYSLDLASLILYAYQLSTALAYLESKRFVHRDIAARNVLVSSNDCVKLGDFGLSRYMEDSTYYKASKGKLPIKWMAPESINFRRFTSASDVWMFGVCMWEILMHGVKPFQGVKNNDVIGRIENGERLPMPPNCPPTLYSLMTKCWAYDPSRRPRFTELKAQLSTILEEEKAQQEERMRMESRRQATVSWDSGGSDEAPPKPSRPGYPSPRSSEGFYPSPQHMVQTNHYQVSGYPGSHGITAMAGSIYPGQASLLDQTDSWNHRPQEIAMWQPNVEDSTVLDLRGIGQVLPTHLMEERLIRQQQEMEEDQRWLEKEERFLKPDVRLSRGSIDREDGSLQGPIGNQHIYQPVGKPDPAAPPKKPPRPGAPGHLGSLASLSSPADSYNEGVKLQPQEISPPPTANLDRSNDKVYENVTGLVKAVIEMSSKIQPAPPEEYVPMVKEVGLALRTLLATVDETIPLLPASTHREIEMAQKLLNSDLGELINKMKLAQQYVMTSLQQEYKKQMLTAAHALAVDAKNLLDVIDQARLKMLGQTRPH
Sequence of Albumin (Bos taurus) (P02769 whole entry, looked up): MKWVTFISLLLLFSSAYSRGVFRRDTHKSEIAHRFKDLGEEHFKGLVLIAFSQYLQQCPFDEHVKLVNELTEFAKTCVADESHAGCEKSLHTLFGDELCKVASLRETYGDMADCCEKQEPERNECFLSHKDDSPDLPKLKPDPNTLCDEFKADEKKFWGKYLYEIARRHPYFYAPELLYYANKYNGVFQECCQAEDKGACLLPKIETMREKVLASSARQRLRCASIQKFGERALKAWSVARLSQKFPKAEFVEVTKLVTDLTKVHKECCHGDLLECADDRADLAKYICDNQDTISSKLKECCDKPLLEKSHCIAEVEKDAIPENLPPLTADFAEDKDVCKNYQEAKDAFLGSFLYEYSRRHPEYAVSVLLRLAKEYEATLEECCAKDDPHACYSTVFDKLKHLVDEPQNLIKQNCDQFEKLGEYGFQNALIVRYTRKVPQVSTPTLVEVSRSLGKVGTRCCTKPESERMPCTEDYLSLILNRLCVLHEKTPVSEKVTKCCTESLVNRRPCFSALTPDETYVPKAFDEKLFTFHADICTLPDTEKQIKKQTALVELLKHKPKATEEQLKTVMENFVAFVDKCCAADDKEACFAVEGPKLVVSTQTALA

Take `COc1ccc([Si](C)(C)[C@@H]2[C@@H](CC(=O)N3CCC[C@H]3CO)O[C@]3(C(=O)N(C)c4c(Br)cc(C)cc43)[C@H]2C)cc1`: the composite z-score with Albumin (Bos taurus) was 0.588; in assay [2] it was 0.0674; in assay [3] it was -0.175; in [4] it was 0.292; in [5] it was 1.15; in assay [6], 0.461. The composite z-score with Sam68 (KHDRBS1) came to 1.3; in [7], 0.872; in assay [8], 1.07; in [9], 0.437; in assay [10] it was 1.15; in [11] it was 0.393. The composite z-score in assay [12] came out at 0.935; in [13], 1.17; in assay [14] it was 0.987; with Lefty1, 1.19; in [16], 0.0832. Besides, the composite Z-score in assay [1] was 0.306 (inactive). The figures for the z-score in [15] and in [17] were 0.66 and -0.297 (inactive), respectively.

With `O=C1O[C@H](c2ccccc2)[C@H](c2ccccc2)N2[C@H]1[C@@H](C(=O)Nc1nc3ccccc3s1)[C@]1(C(=O)Nc3ccccc31)[C@H]2c1ccc(O)cc1`, the composite z-score with Albumin (Bos taurus) is 0.164; in [2], 0.156; in [3] it was -0.0873; in assay [4] it was 0.36; in assay [5], 1.66; in [6], 0.293. For the same compound, the composite z-score in the assay with Sam68 (KHDRBS1) was determined as 1.02; in [7] it was 0.701; in assay [8], 1.07; in assay [9], 0.156; in [10] it was 1.24; in [11] it was 0.19. Besides, the composite z-score in assay [12] came out at 0.921; in [13], 1.32; in assay [14] it was 1.47; in the assay with Lefty1, 1.08; in assay [16] it was 0.705. The composite Z-score in assay [1] is 0.0275 (inactive). The values for the z-score in assay [15] and in [17] were -2.12 and -0.647 (inactive), respectively.

Take `CS(=O)(=O)CCOC(=O)C1=CC(CCCO)=CC(c2cccs2)N(Cc2cc3c(cc2Br)OCO3)C=C1C(=O)OCCS(C)(=O)=O` (stereo not given): the composite z-score with Albumin (Bos taurus) is 0.974; in assay [2] it was 0.183; in [3] it was -0.0149; in assay [4], 0.337; in assay [5], 1.64; in [6], 0.817. The composite z-score in the assay with Sam68 (KHDRBS1) is 1.3; in assay [7] it was 0.164; in [8], 0.986; in assay [9], 1.16; in assay [10], 1.21; in assay [11], 1.11. The composite z-score in assay [12] is 1.01; in assay [13], 1.28; in assay [14] it was 0.564; in the assay with Lefty1, 1.22; in [16], 1.05. In addition, the composite Z-score in assay [1] was 1.05 (inactive). The z-score in assay [15] was 1.26; in assay [17], -1.16 (inactive).

Regarding `NCCCCCNC(=O)[C@H]1C[C@H]2C(=O)NCC(=O)N2[C@H]1c1cccc(OCCO)c1`, the composite z-score with Albumin (Bos taurus) was 0.0356; in assay [2], 0.204; in assay [3], -0.136; in assay [4], 0.429; in assay [5], 1.12; in [6] it was 0.391. For the same compound, the composite z-score with Sam68 (KHDRBS1) came out at 1.32; in assay [7], 0.636; in [8], 1.16; in assay [9], 0.524; in [10] it was 0.817; in assay [11], 0.369. Moreover, the composite z-score worked out at 0.909 in assay [12]; 1.26 in assay [13]; 1.08 in assay [14]; 1.5 in the assay with Lefty1; 0.739 in [16]. The composite Z-score in [1] is 0.131 (inactive). Besides, the z-score in assay [15] is 0.431; in assay [17] it was 0.199 (inactive).

As to `CCCCC(O)C1C=CC2C(=O)N(C3CCCCC3)C(=O)C2N1Nc1ccc(OC)cc1` (stereo not given), the composite z-score is 0.739 in the assay with Albumin (Bos taurus); 0.11 in [2]; -0.0894 in [3]; 0.511 in assay [4]; 1.53 in assay [5]; 0.56 in [6]. Also, the composite z-score is 1.19 in the assay on Sam68 (KHDRBS1); -0.135 in assay [7]; 0.8 in assay [8]; 0.17 in [9]; 1.2 in assay [10]; 0.601 in assay [11]. Further, the composite z-score in assay [12] was 0.733; in [13], 1.19; in assay [14], -0.0692; in the assay on Lefty1, 0.496; in [16], 1.14. Further, the composite Z-score in assay [1] was 0.258 (inactive). Besides, the z-score in assay [15] is 0.191; in assay [17] it was 1.06 (inactive).
